Sampled rows, rich in hits. Any-hit rate of the full collection: about 1.5%.
IDH1 R132H inh: human IDH1 R132H inhibition | O75874 | IDH1-R132H enzyme, NADPH consumption, diaphorase/resazurin fluorescence | Potency, µM (doses to about 76.6 µM), without a hit: at the top dose activity change, negative = inhibition, hits mostly inhibitors | 390,000 tested, 0.093% active | AID 602179; note: potency is the fitted concentration of half-maximal effect; % is set by controls: 0 for no effect and ±100 for the full control effect; nearly all actives have a fitted effect of over 65% in size
Target sequence (O75874 whole entry R132H, stated change not applied): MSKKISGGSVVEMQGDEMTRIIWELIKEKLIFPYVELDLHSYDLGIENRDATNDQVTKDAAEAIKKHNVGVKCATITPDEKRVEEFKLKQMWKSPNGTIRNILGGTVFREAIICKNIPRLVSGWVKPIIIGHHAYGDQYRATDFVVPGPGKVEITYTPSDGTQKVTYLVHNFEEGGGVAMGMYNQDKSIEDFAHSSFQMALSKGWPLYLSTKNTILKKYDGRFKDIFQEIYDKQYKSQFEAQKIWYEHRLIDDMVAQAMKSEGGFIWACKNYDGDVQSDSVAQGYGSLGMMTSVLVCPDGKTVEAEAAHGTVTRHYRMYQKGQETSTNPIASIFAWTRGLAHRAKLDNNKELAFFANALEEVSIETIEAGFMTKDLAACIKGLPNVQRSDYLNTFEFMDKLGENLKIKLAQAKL
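IDH1-R132H (0.5 ug/mL dispensed) in pH 7.5 Tris buffer was preincubated 30 min with compound, then given a substrate mix of 0.016 mM NADPH and 2 mM alpha-KG for 80 min at room temperature; remaining NADPH was read by diaphorase/resazurin fluorescence.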
gsp antagonist: antagonizes gsp, the McCune-Albright syndrome mutation; gsp-mutant cells, cAMP HTRF, 30 min; Potency, µM (highest dose often 76.9 µM), inactives show at the highest dose activity change, negative = inhibition, most hits filed as inhibitors; 340,000 tested, 0.4% active; calls by dose curve; cell line not stated here;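 note: intracellular cAMP measured with PDE inhibitor Ro 20-1724 present during compound exposure; potency is the fitted concentration of half-maximal effect; % is set by controls: 0 for no effect and ±100 for the full control effect; nearly all actives have a fitted effect of over 65% in size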
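HTRF cAMP read-out (cAMP-d2 plus anti-cAMP antibody-K in lysis buffer, 30 min RT). Before lysis, cells are exposed to compounds with […] for 30 min at 37C in DPBS containing Ca/Mg, BSA and Tween 20.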
gsp agonist: agonists of gsp mutant (McCune-Albright syndrome) | gsp mutant cells, cAMP HTRF, 30 min | Potency, µM (highest dose often 76.9 µM), for inactives: at the top dose activation (cAMP increase), most hits filed as activators | 340,000 tested, 0.13% active; active = well fitted activation curve with a large enough effect; inconclusive = small, poorly fitted or top-dose-only effect, or another doubt; inactive = no such curve, though single readings can be large or run the other way; cell line not stated here;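 note: phosphodiesterase inhibitor Ro 20-1724 added with compounds to block cAMP breakdown; potency is the fitted concentration of half-maximal effect; nearly all actives have a fitted effect of over 60% in size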
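Cells in DMEM/10% FBS with G418 were pretreated with compounds in DMSO plus […] (300 uM stock) for 30 min at 37C. cAMP was measured by HTRF (cAMP-d2 plus anti-cAMP antibody-K) after 30 min at room temperature.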
BRCA1 expr act: activators of BRCA1 expression | MCF7-BRCA1-FFLuc reporter, luminescence, 48 h; response scale: scaled: vehicle 0%, 10 µM genistein 100% | Potency, µM (top dose mostly 46.1 µM), for the others: top-dose activation, actives largely listed as activators | 380,000 tested, 1.1% active | AID 624202; note: potency is the fitted concentration of half-maximal effect; nearly all actives have a fitted effect of over 80% in size
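Using MCF7 cells harboring a BRCA1 firefly luciferase reporter, plated 2 h before compound pinning, the screen measured luminescence after 48 h incubation. Responses were normalized to DMSO and 10 microM genistein, then fitted for concentration-effect.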
IL2 activator: IL-2 activation. IL-2 activation reporter assay, cell-based qHTS; stimulated with anti-CD3/CD4/CD28 beads; in transgenic mouse T cells. activation, % (series mostly up to about 46 µM). 360,000 tested, 0.065% active. AID 652025; in the data active = activation above about 50%; inconclusive = mostly about 30% to 49%; note: 0% is about no effect
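Readout: EGFP and DsRed signals by fluorescent plate cytometry. Unstimulated transgenic mouse T cells received compound 60 min before antibody-bead stimulation, then incubated 18 h at 37 degrees C.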
* = called active by the depositor; ? = inconclusive; . = no result given; + = active, no number; [ ] = remark or other dose. Unless noted, calls come from the whole dose curve; as a rule, active = well fitted curve in the direction sought with a large enough effect; inconclusive = small, poorly fitted or top-dose-only effect, or another doubt; inactive = no such curve, though single readings can be large; an effect the other way counts as inactive or inconclusive.

SMILES	IDH1 R132H inh	gsp antagonist	gsp agonist	BRCA1 expr act	IL2 activator
CN(C)S(=O)(=O)c1ccc(C(=O)Nc2ccccn2)cc1	-2%	0%	-6%	14µM*	0
CC(=O)c1sc(C(C)(C)C)cc1NC(=O)/C=C/C(=O)O	-8%	-15%	2%	-45%	-3
CCc1nc2c(sc3nc4c(cc32)COC(C)(C)C4)c(=O)n1CCN(CC)CC	-6%	9%	27%	17%	-1
CCN(CC(=O)Nc1ccc2c(c1)OCCO2)C(=O)c1ccc(Cl)cc1Cl	6%	2%	6%	1.8µM*	-5
O=C(Nc1ccncc1)c1ccc2c(c1)C(=O)N(C1CCCCC1)C2=O	6%	22µM*	-38%	-34%	-4
CN(C)c1ccc(C2=Cc3ccccc3C2)cc1	.	.	.	-59%	.
CN1CCC[C@H]1CCNc1ccc2c(=O)c3ccccc3n(C)c2c1	2%[38.3 µM]	2%	.	?	0
O=c1c2ccccc2c(C=Nc2ccccc2O)c(O)n1-c1nccs1	-4%	-21%	-24%	-19%	64*
Cc1ccc(C)c(NC(=O)CN(C)C(=O)c2ccc(-c3cccc(C(F)(F)F)c3)o2)c1	0%	-9%	?	-32%	0
Cc1ccc(NC(=O)Nc2ccc3c(c2)OCO3)c(Br)c1	14%	7%	23%	1.8µM*	-1
Nc1n[nH]c(N)c1N=Nc1ccc2c(c1)OCO2	1%	-4%	12%	10µM*	-2
COc1ccc(-c2nc3ccc(NC(C)=O)cc3c(=O)n2Cc2cccc(Cl)c2)cc1COc1ccc(NC(C)=O)cc1	.	.	.	-19%	.
Cn1c(SCC(=O)NCc2ccco2)nnc1-c1cccc(NC(=O)c2ccccc2)c1	.	.	.	4%	.
O=C(CCc1ccccc1)c1ccc2c(c1)OCCCO2	3%	-13%	6%	3.5µM*	3
CS(=O)(=O)c1ccc2nc(NC(=O)c3cc([N+](=O)[O-])cc([N+](=O)[O-])c3)sc2c1	-4%	-7%	-15%	0%	1
COC(=O)c1cccc(NC(=O)CCc2ccccc2)c1	2%	4%	-6%	7.9µM*	0
Cc1ccc(N=Nc2c(N)n[nH]c2N)cc1	2%	10%	-15%[15.4 µM]	10µM*	0
O=C1C2CCCN2C(c2ccc(Br)cc2)N1c1ccc(F)cc1 (configuration not stated)	2%	50µM*	-5%	-12%	-2
COCCn1c(C)cc(C(=O)COC(=O)c2ccc3ncsc3c2)c1C	7%	-6%	12%	11µM*	-1
COc1ccc(N(CC(=O)N2CCN(c3cccc(OC)c3)CC2)S(=O)(=O)c2c(C)noc2C)cc1	-9%	.	.	-32%	.
CCCN1C(=O)/C(=c2\sc3nc(=O)c(Cc4ccc(C)cc4)nn3c2=O)c2ccccc21	4%	4%	-4%[15.4 µM]	-1%	-5
C=CCNC(=O)c1cc2cc(Cl)ccc2nc1N	.	.	.	0%	0
COc1ccc2oc(-c3ccco3)cc(=O)c2c1	0%	-22%	?	6.3µM*	-3
Cc1ccc(SCCC(=O)N2CCC(C)CC2)cc1	3%	-17%	-9%	10µM*	-1
COc1ccc(C(=O)Cc2cc3cccc(OC)c3oc2=O)cc1	0%	-3%	?	16µM*	0
SMILES	IDH1 R132H inh	gsp antagonist	gsp agonist	BRCA1 expr act	IL2 activator
COc1ccc(OC)c(NC(=O)c2cc3oc4ccccc4c3cc2O)c1	3%	?	32µM*	-26%	-3
CCN(CC)CCCNC(=O)CCC(=O)Nc1ccc2nc(N3CCCCC3)cc(C)c2c1	8%	3%	?	11µM*	0
Cn1cc(S(=O)(=O)N2CCCCCC2)cc1C(=O)NCc1ccccc1Cl	19%	.	.	-32%	.
O=C(CNC(=O)c1ccccc1F)OCc1cc(=O)n2nc(C3CC3)sc2n1	2%	.	.	0%	.
Cn1ccsc1=NC(=O)c1cccc(OC(F)F)c1	8%	-8%	4%	8.9µM*	1
CCOC(=O)c1nn(-c2ccc3c(c2)OCO3)cc1O	2%	1%	22%	3.2µM*	0
Cc1nc2ccccc2nc1N/N=C/c1ccc(O)cc1	14%	5%	18%	7.9µM*	-2
CC(=O)N(C)c1ccc(NC(=O)Nc2ccc(C)cc2)cc1	12%	12%	-58%	89%	0
CC1(C)NC(=O)N(CC(=O)OCC(=O)c2ccc(Br)s2)C1=O	1%	14%	10µM*	-30%	0
COc1cc(OC)c2c(=O)cc(-c3ccccc3)oc2c1	0%	-1%	.	7.9µM*	0
COc1ccc2c(c1)CCc1c(C(=O)N3CC4(C)CC3CC(C)(C)C4)noc1-2 (configuration not stated)	5%	-20%	-35%	-39%	-3
Nc1nonc1-n1nnc(C(=O)N/N=C/c2ccc3c(c2)OCO3)c1-c1ccccc1	7%	35µM*	-5%[15.4 µM]	-9%	1
O=C(COC(=O)CCc1nc2ccccc2s1)NC(=O)NCc1ccco1	2%	11µM*	1%[15.4 µM]	3%	2
Cc1ccc(S(=O)(=O)N2CCN(C(=O)CCC(=O)Nc3ccc(Br)c(C)c3)CC2)cc1	-2%	?	6%	-57%	-3
COc1cc(C2C(C(=O)OC(C)C)=C(C)N=C3SCCC(=O)N32)ccc1OCc1ccccc1 (configuration not stated)	-5%	.	.	.	.
CCOc1cc(C2c3c(-c4ccccc4O)n[nH]c3C(=O)N2Cc2cccnc2)ccc1O (configuration not stated)	7%	.	.	.	.
COc1cccc2c1OCC(C(=O)Nc1nccs1)=C2	5%	-4%	23%	4.5µM*	1
Cc1cc(C(C)(C)C)ccc1NC(=O)CC(C)(C)CC(=O)O	8%	1%	-1%[15.4 µM]	13µM*	3
O=C(O)c1ccccc1C(=O)Nc1cccc([N+](=O)[O-])c1	4%	8%	1%	11%	-2
Cc1sc2ncnc(N=Nc3c(O)[nH]c4ccccc34)c2c1C	6%	6%	-13%	-21%	13
N#C/C(=C\c1ccc(OCc2ccccc2)cc1)C(=O)Nc1ccc(C(=O)O)cc1	4%	-16%	-3%[15.4 µM]	11µM*	-4
Cc1ccc(OCC(=O)Nc2cc(-c3nc4cc(Cl)ccc4o3)ccc2C)c(C)c1	.	.	.	5%	.
CCc1ccc(CN(C(=O)c2nc(SC)ncc2Cl)C2CCS(=O)(=O)C2)cc1 (configuration not stated)	26%	.	.	.	.
COCCNC(=O)CSc1ccc(C)cc1	4%	-2%	-15%	2%	2
O=C(COC(=O)CCc1nc2ccccc2s1)NCc1ccco1	4%	7%	18%[15.4 µM]	-8%	-2
